Data on one compound can be found in PubChem BioAssay AID2284084 (EPA ToxCast).

Calls of active or inactive are those of the source. How the source made its calls: active means hit-call score of the fitted dose curve at least 0.9, where 1 is the maximum; inactive means score below 0.9.

The assay deals with human CK1alpha CK1 Kinase, CSNK1A1 (gene 1452) (UniProt P48729). Description: ERF_TW_ENZ_hCSNK1A1: Eurofins (ERF) Enzymatic Radiometric [10 uM ATP] Assay for human CK1alpha CK1 Kinase. As to the method: ERF_TW_ENZ_hCSNK1A1 is a biochemical, single-readout assay that uses extracted gene-proteins in a cell-free assay. Measurements were taken 0.5 hour after chemical dosing in a 96-well plate. See CK1alpha Human CK1 Kinase Enzymatic Radiometric Assay [10 uM ATP], Panlabs.ERF_TW_ENZ_hCSNK1A1 is an assay component calculated from the ERF_TW_ENZ_hCSNK1A1 assay. It is designed to measure enzyme activity using a type of enzyme reporter as detected by scintillation counting with radiometry technology.Data from the assay component ERF_TW_ENZ_hCSNK1A1 was analyzed at the assay endpoint, ERF_TW_ENZ_hCSNK1A1, in the positive analysis fitting direction relative to DMSO as the negative control and baseline of activity. Using a type of enzyme reporter, loss-of-signal activity can be used to understand changes in enzymatic activity as they relate to gene CSNK1A1. To generalize the intended target to other relatable targets, this assay endpoint is annotated to the kinase intended target family, where the subfamily is serine/threonine kinase.
Sequence of human CK1alpha CK1 Kinase, CSNK1A1 (gene 1452) (P48729 whole entry, looked up): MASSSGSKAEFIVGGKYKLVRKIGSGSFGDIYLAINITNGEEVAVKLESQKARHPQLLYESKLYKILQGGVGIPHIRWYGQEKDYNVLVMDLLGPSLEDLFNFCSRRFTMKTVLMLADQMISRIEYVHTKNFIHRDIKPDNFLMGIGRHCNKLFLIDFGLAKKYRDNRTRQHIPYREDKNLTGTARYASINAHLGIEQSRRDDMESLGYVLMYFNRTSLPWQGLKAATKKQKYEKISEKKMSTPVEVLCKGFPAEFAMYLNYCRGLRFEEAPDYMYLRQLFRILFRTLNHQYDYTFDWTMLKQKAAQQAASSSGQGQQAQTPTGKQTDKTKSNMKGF
CK1alpha (h) is incubated for 120 minutes at room temperature, with KRRRALS(p)VASLPGL (SP15) as substrate, and PP1 Analog II. 1NM-PP1 as control inhibitor. Test Sample Requirements: Compound should be supplied in 100%DMSO. We require a stock solution at a concentration of at least 50x higher than the Final Assay Concentration of your cpd. […]
In the case of `O=C(/C=C/c1ccc(O)cc1)CC(=O)/C=C/c1ccc(O)cc1`, the AC50 (in general, the concentration giving half of the maximal activity seen) was 872 nM (active).
